Assay results from PubChem BioAssay AID1159580 (chemical genetic matrix, 2015).
Where “and” joins values, the source holds several entries; their conditions need not be identical. Identical values can stand only once. In all, about 5,500 compounds went through this assay and about 2,000 (36%) were called active. Roughly 18% stayed inconclusive and do not appear here. Rule as the data show it: active = normalized growth mostly below about 0.91 (no sharp cut-off); inconclusive = no clear call, values can overlap the other calls; inactive = mostly above about 0.92. This is one part of the list.

Test: chemical genetic growth profiling, strain panel (AID 1159580);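 also: tested at 20 µM; growth read once vehicle control cultures reached saturation at 30 °C; 1 = growth at the plate median or of vehicle wells; lower values mean less growth of the strain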
Settings: S. cerevisiae deletion strains, growth OD

Measured: normalized growth

COc1ccc(C(=O)c2ccccc2)c(O)c1
active: locus YAL026C, strain drs2, stronger effect = lower value 0.74 | locus YAL030W, strain snc1, stronger effect = lower value 0.841 | locus YBL061C, strain skt5, stronger effect = lower value 0.762 | locus YBR009C, strain hhf1, stronger effect = lower value 0.789 | locus YBR023C, strain chs3, stronger effect = lower value 0.807 | locus YBR171W, strain sec66, stronger effect = lower value 0.769 | locus YBR231C, strain swc5, stronger effect = lower value 0.834 | locus YBR279W, strain paf1, stronger effect = lower value 0.854 | locus YCL011C, strain gbp2, stronger effect = lower value 0.78 | locus YCL016C, strain dcc1, stronger effect = lower value 0.792 | locus YCL061C, strain MRC1, stronger effect = lower value 0.791 | locus YCL069W, strain vba3, stronger effect = lower value 0.779 | locus YCR088W, strain abp1, stronger effect = lower value 0.833 | locus YDL005C, strain med2, stronger effect = lower value 0.903 | locus YDL035C, strain GPR1, stronger effect = lower value 0.855 | locus YDL040C, strain nat1, stronger effect = lower value 0.861 | locus YDL074C, strain BRE1, stronger effect = lower value 0.691 | locus YDL192W, strain arf1, stronger effect = lower value 0.808 | locus YDR001C, strain nth1, stronger effect = lower value 0.863 | locus YDR069C, strain doa4, stronger effect = lower value 0.879 | locus YDR101C, strain arx1, stronger effect = lower value 0.868 | locus YDR137W, strain rgp1, stronger effect = lower value 0.451 | locus YDR159W, strain sac3, stronger effect = lower value 0.671 | locus YDR162C, strain NBP2, stronger effect = lower value 0.671 | locus YDR195W, strain ref2 1.16 [resistant] | locus YDR297W, strain sur2, stronger effect = lower value 0.853 | locus YDR318W, strain mcm21, stronger effect = lower value 0.833 | locus YDR334W, strain swr1, stronger effect = lower value 0.859 | locus YDR335W, strain msn5, stronger effect = lower value 0.758 | locus YDR388W, stronger effect = lower value 0.881 | locus YDR392W, strain spt3, stronger effect = lower value 0.43 | locus YDR502C, strain sam2, stronger effect = lower value 0.804 | locus YEL003W, strain gim4, stronger effect = lower value 0.778 | locus YEL037C, strain rad23, stronger effect = lower value 0.841 | locus YEL061C, strain CIN8 (second series), stronger effect = lower value 0.813 | locus YER015W, strain faa2, stronger effect = lower value 0.752 | locus YER016W, strain bim1, stronger effect = lower value 0.862 | locus YER110C, stronger effect = lower value 0.891 | locus YER111C, strain swi4, stronger effect = lower value 0.797 | locus YER155C, strain BEM2 (second series), stronger effect = lower value 0.24 | locus YER155C, strain BEM2, stronger effect = lower value 0.926 | locus YER167W, strain BCK2, stronger effect = lower value 0.837 | locus YFR010W, strain ubp6, stronger effect = lower value 0.888 | locus YGL078C, strain dbp3, stronger effect = lower value 0.911 | locus YGL086W, strain mad1, stronger effect = lower value 0.828 | locus YGL167C, strain pmr1, stronger effect = lower value 0.772 | locus YGL173C, strain kem1, stronger effect = lower value 0.72 | locus YGL227W, strain vid30, stronger effect = lower value 0.84 | locus YGL240W, strain doc1, stronger effect = lower value 0.609 | locus YGL253W, strain hxk2, stronger effect = lower value 0.686 | locus YGR135W, strain pre9, stronger effect = lower value 0.729 | locus YGR229C, strain SMI1, stronger effect = lower value 0.558 | locus YGR252W, strain gcn5, stronger effect = lower value 0.666 | locus YHR013C, strain ard1, stronger effect = lower value 0.757 | locus YHR027C, strain rpn1, stronger effect = lower value 0.87 | locus YHR079C, strain IRE1 (second series), stronger effect = lower value 0.894 | locus YHR079C, strain IRE1, stronger effect = lower value 0.842 | locus YHR094C, strain hxt1, stronger effect = lower value 0.915 | locus YHR142W, strain chs7, stronger effect = lower value 0.541 | locus YHR200W, strain rpn10, stronger effect = lower value 0.861 | locus YIL066C, strain RNR3, stronger effect = lower value 0.827 | locus YIL125W, strain kgd1, stronger effect = lower value 0.898 | locus YIR030C, strain dcg1, stronger effect = lower value 0.906 | locus YJL092W, strain hpr5, stronger effect = lower value 0.827 | locus YJL095W, strain BCK1 (second series), stronger effect = lower value 0.703 | locus YJL095W, strain BCK1, stronger effect = lower value 0.699 and 0.86 | locus YJL115W, strain asf1, stronger effect = lower value 0.869 | locus YJL129C, strain trk1, stronger effect = lower value 0.649 | locus YJL154C, strain vps35, stronger effect = lower value 0.882 | locus YJL164C, strain tpk1, stronger effect = lower value 0.805 | locus YJL166W, strain qcr8, stronger effect = lower value 0.742 | locus YJL168C, strain set2, stronger effect = lower value 0.913
inactive: locus YAL013W, strain DEP1, stronger effect = lower value 0.914 | locus YAL021C, strain ccr4, stronger effect = lower value 0.918 | locus YBR021W, strain FUR4, stronger effect = lower value 0.975 | locus YBR229C, strain ROT2, stronger effect = lower value 0.956 | locus YCL029C, strain bik1, stronger effect = lower value 0.92 | locus YDL101C, strain DUN1, stronger effect = lower value 0.963 | locus YDL134C, strain PPH21, stronger effect = lower value 0.949 | locus YDL185W, strain tfp1, stronger effect = lower value 0.908 | locus YDR150W, strain NUM1, stronger effect = lower value 0.934 | locus YEL061C, strain CIN8, stronger effect = lower value 0.939 | locus YGL248W, strain PDE1, stronger effect = lower value 0.944 | locus YGR078C, strain PAC10, stronger effect = lower value 0.859 | locus YHR129C, strain ARP1, stronger effect = lower value 0.936 | locus YIL073C, strain SPO22, stronger effect = lower value 0.75 | locus YJL134W, strain LCB3, stronger effect = lower value 0.945 | locus YJL187C, strain SWE1 (second series), stronger effect = lower value 0.943 | locus YJR043C, strain POL32, stronger effect = lower value 0.879 | locus YJR066W, strain TOR1, stronger effect = lower value 0.835
0.755 (active) and 0.874 (inactive): locus YHR030C, strain SLT2, stronger effect = lower value
